# From PubChem BioAssay
# Values without a mark were called inactive. Calls of active or inactive are those of the source.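 How the source made its calls: active means growth inhibition above 50% at the single 2 µM test dose, taken to imply half-maximal potency below 2 µM; inactive means the rest.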
# Assay: antimalarial activity against Dd2 strain (AID 2302);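 further: 0% = DMSO untreated growth and 100% = chloroquine plus artemisinin killed control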
# Conditions: P. falciparum Dd2 in RBCs, LDH growth readout, 72 h; at 2 µM; active compounds read high
row,SMILES,growth inhibition
1,O=C(NCCCCN1CCC(c2c[nH]c3ccc(-c4ccccc4)cc23)CC1)c1ccc(-c2ccccc2)cc1,40%
2,O=C(CC1SC(N2N=C(c3cccs3)CC2c2ccccc2)=NC1=O)Nc1ccc(Cl)cc1 (stereo unspecified),88% (active)
3,N#Cc1cccc(NC(=O)c2cccc(S(=O)(=O)NC3CCN(CC4CCCCC4)C3)c2)c1 (stereo unspecified),27%
4,CCOc1cc(C(C)C)ccc1N1CCN(CCCCNC(=O)c2ccc(NC(=O)c3ccc(Cl)cc3)cc2)CC1,97% (active)
5,COc1ccccc1-c1cccc2c(NC(=O)Nc3ccc4nccc(N5CCN(C)CC5)c4c3)ccnc12,34%
6,C=C(C)Cn1cc(C2CCN(CCCCNC(=O)c3sc(-c4ccc(Cl)cc4Cl)nc3CO)CC2)c2ccccc21,19%
7,O=[N+]([O-])c1cccc(NC(=S)N2CCCN(Cc3ccc(C(F)(F)F)cc3)CC2)c1,49%
8,COc1ccc2nc(C)cc(NCc3cccc4ccccc34)c2c1,72% (active)
9,O=C(Nc1ccc(Oc2ccccc2)cc1)N(CCN1CCCC1)Cc1ccc(-c2ccc(CN3CCNCC3)cc2)cc1,90% (active)
10,CCN(CC)CCNc1nc(C=Cc2ccc(Cl)cc2)nc2cc3ccccc3cc12,99% (active)
11,O=C(N[C@@H](CC1CCCCC1)C(=O)NCCN1CCOCC1)c1ccc(O)c(-c2ccc(Cl)c(Cl)c2)c1,99% (active)
12,COC[C@H]1CCCN1Cc1ccc(-c2ccc(-c3nc4ccccc4[nH]3)s2)cc1,58% (active)
13,CN(C)CCOc1ccc(N2CCN(CCCCNC(=O)c3ccc(/C=C/c4cc(Cl)cc(Cl)c4)cc3)CC2)cc1,84% (active)
14,Cc1ccc(Cn2cnc3cc(C(=O)Nc4ccc(-c5ccc(CN(C)C)cc5)cc4)ccc3c2=O)o1,12%
15,COc1cc2c(cc1N(C(C)C)S(=O)(=O)c1sc3ccc(Cl)cc3c1C)CCNCC2,70% (active)
16,Cc1cc(-c2c[nH]c3ncc(-c4cccc5ncccc45)cc23)ccc1C(=O)O,77% (active)
17,O=C(N[C@@H](Cc1ccccc1)[C@H](O)CNC1CCCc2ccccc21)c1cc(C2CCCC2)cc(N2CCCC2=O)c1 (stereo partly specified),99% (active)
18,O=C(NC(CCCN1CCC2(CC1)OCc1ccccc12)c1ccc(Cl)c(Cl)c1)c1cc(C(F)(F)F)cc(C(F)(F)F)c1 (stereo unspecified),99% (active)

row,SMILES,growth inhibition
1,CN(C(=O)/C=C/c1cc(C(F)(F)F)ccc1F)C1CCN(CCCCCNC(=O)/C=C/c2ccc(Cl)c(Cl)c2)CC1,68% (active)
2,Cc1[nH]c(C)c(-c2ccc(OCc3ccccc3C(F)(F)F)nc2)c(=O)c1Br,97% (active)
3,CCCCOC(=O)C1=C(C)NC2=C(C(=O)CC(c3ccc(OC)c(OC)c3)C2)C1c1ccc(O)cc1 (stereo unspecified),75% (active)
4,Cc1ccc(C)c(Cn2ccc3nc(N)nc(N)c32)c1,3%
5,CCOC(=O)c1ccc(NC(=O)N[C@@H](Cc2ccccc2)C(=O)NC2CCN(Cc3ccc(OCCCN(C)C)cc3)C2)cc1 (stereo partly specified),8%
6,COc1ccc(NC2=C(c3ccccc3)C(=O)c3ccccc32)cn1,84% (active)
7,NC(=NC1CC1)c1ccc2nc(CCCCCc3nc4ccc(C(N)=NC5CC5)cc4[nH]3)[nH]c2c1,72% (active)
8,CCNc1cc(C)nc(Nc2ccc(NC(=O)c3ccco3)cc2)n1,32%
9,Cn1cncc1C(=O)Nc1cccc(-c2cccc(-c3nc4ccc(F)cc4[nH]3)c2)c1,45%
10,Cc1ccccc1N1CCN(c2ccc(C(=O)Nc3ccccc3)cn2)CC1,69% (active)
11,CN(C)Cc1cc2c(O)c(Cc3ccccc3)ccc2o1,69% (active)
12,COc1ccc(-c2nc3c(N)nc(N)nc3nc2-c2ccccc2Cl)cc1 (tested in a mixture with another compound),-1%
13,COc1ccccc1/C=C/C(=O)NCCC1CCN(CCCCCNC(=O)/C=C/c2ccc(Cl)c(Cl)c2)CC1,0%
14,O=C(Nc1cccc(-c2cccc(-c3nc4ccc(F)cc4[nH]3)c2)c1)c1ccncc1,24%
15,CC(C)CNC(=O)c1cncc(-c2ccc(CNC3Cc4ccccc4C3)cc2)c1,37%
16,CC(C)n1cc2c(ccc3nc(N)nc(N)c32)n1,-2%
17,O=C(/C=C/c1ccc(Cl)c(Cl)c1)NCCCCCN1CCCC(CNC(=O)/C=C/c2ccccc2)C1 (stereo unspecified),6%
18,COc1cc2ncnc(Nc3ccc4nc(-c5ccccc5)[nH]c4c3)c2cc1OC,32%
